According to PubChem BioAssay (NCI):
This is part of a sample that, as a whole, favours compounds with a hit. Of some 79,000 tested, about 15% had one in any assay. The source made the active and inactive calls. Rule as the data show it: active = growth inhibition above about 70%; inactive = the rest.

Legend:
[1] = NCI Yeast Anticancer Drug Screen. Data for the rad52 strain (AID 147);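 also: 0% = growth of vehicle-treated control cultures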; details: S. cerevisiae rad52 mutant growth inhibition, active compounds read high
Method in brief: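 The repair-mutant yeast strain was incubated with compounds, then growth was read and inhibition derived relative to vehicle.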

[2] = NCI Yeast Anticancer Drug Screen. Data for the wt1 strain (AID 149);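 also: 0% = growth of vehicle-treated wt1 cultures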; details: S. cerevisiae wt1 strain (SPY 50644) growth inhibition, active compounds read high
Method in brief: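 Vehicle-normalised growth inhibition; strain wt1; compound exposure.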

[3] = NCI Yeast Anticancer Drug Screen. Data for the rad50EPP+ strain (AID 151);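 also: 0% = growth of vehicle-treated control cultures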; details: S. cerevisiae rad50 mutant strain, active compounds read high
Method in brief: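 Vehicle-normalised growth inhibition; rad50EPP+ yeast strain, altered in DNA damage repair, compound-treated.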

[4] = NCI Yeast Anticancer Drug Screen. Data for the mgt1 strain (AID 153); details: S. cerevisiae mgt1 mutant growth inhibition, active compounds read high
Method in brief: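 Vehicle-normalized growth inhibition is determined in mgt1 yeast, a strain selected for a defined alteration in DNA repair or cell cycle control.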

[5] = NCI Yeast Anticancer Drug Screen. Data for the rad50 strain (AID 155);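 also: 0% = growth of vehicle-only cultures of the same strain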; details: S. cerevisiae rad50 strain growth inhibition, active compounds read high
Method in brief: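 A DNA repair-deficient yeast mutant serves as the test organism; compound-induced growth inhibition is calculated against vehicle-treated cells.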

[6] = NCI Yeast Anticancer Drug Screen. Data for the mec2-1 strain (AID 157); details: S. cerevisiae mec2-1 strain, active compounds read high
Method in brief: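 Mutant yeast (mec2-1) grown with compound; growth inhibition relative to vehicle control reported.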

[7] = NCI Yeast Anticancer Drug Screen. Data for the rad14 strain (AID 159);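 also: 0% = growth of vehicle-treated control cultures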; details: S. cerevisiae rad14 strain growth inhibition, active compounds read high
Method in brief: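 Vehicle-treated cultures served as the baseline for growth inhibition of a DNA repair-mutant yeast strain exposed to each compound.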

[8] = NCI Yeast Anticancer Drug Screen. Data for the sgs1 mgt1 strain (AID 161);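 also: 0% = growth of cultures given vehicle only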; details: S. cerevisiae sgs1 mgt1 strain, active compounds read high
Method in brief: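 Growth of a repair-deficient yeast mutant was monitored after compound treatment and expressed as inhibition relative to vehicle-treated cultures.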

[9] = NCI Yeast Anticancer Drug Screen. Data for the CLN2oe strain (AID 163);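 also: 0% = growth of vehicle-only control cultures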; details: S. cerevisiae CLN2oe strain, active compounds read high
Method in brief: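 Compounds are applied to yeast harbouring a defined cell-cycle control change; reduced growth compared with vehicle-treated controls gives the value.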

[10] = NCI Yeast Anticancer Drug Screen. Data for the cln2 rad14 strain (AID 165);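 also: 0% = growth equal to vehicle treated cultures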; details: S. cerevisiae cln2 rad14 strain, active compounds read high
Method in brief: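 Readout is yeast growth inhibition versus vehicle-treated controls, using a strain with cln2 and rad14 alterations exposed to compound.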

[11] = NCI Yeast Anticancer Drug Screen. Data for the bub3 strain (AID 167); details: S. cerevisiae bub3 mutant strain, active compounds read high
Method in brief: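 Inhibition values come from growth of compound-treated mutant yeast normalised to vehicle-treated controls.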

[12] = NCI Yeast Anticancer Drug Screen. Data for the wt2 strain (AID 169);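 also: 0% = growth of vehicle-treated yeast cultures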; details: S. cerevisiae wt2 strain growth inhibition, active compounds read high
Method in brief: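 Against vehicle-treated controls, the growth of yeast exposed to each compound was compared, and the inhibition was recorded.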

[13] = NCI Yeast Anticancer Drug Screen. Data for the mlh1 strain (AID 171);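 also: 0% = growth of vehicle-treated control cultures of the same strain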; details: S. cerevisiae mlh1 strain growth inhibition, active compounds read high
Method in brief: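 Measured: yeast growth. Reference: vehicle-treated controls. Organism: strain with a defined alteration affecting DNA damage repair or cell cycle control, treated with compound.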

[14] = NCI Yeast Anticancer Drug Screen. Data for the sgs1 strain (AID 173);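 also: 0% = growth of vehicle-only control cultures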; details: S. cerevisiae sgs1 mutant, active compounds read high
Method in brief: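 Each compound was added to cultures of the altered yeast strain. Growth was recorded, and inhibition was derived by comparison with vehicle controls.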

[15] = NCI Yeast Anticancer Drug Screen. Data for the mlh1 rad18 strain (AID 175); details: S. cerevisiae mlh1 rad18 strain growth inhibition, active compounds read high
Method in brief: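 Genetically defined yeast (DNA repair-deficient) exposed to compounds; growth inhibition determined relative to vehicle.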

[16] = NCI Yeast Anticancer Drug Screen. Data for the rad18 strain (AID 177); details: S. cerevisiae rad18 mutant growth inhibition, active compounds read high
Method in brief: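 Vehicle-treated cultures served as the baseline for scoring compound-induced growth inhibition in DNA-repair-mutant yeast.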

[17] = at 5.0 µM (retest, dose inferred, filed as 0.5)
[18] = at 50.0 µM (retest, dose inferred, filed as 5.0)

Measured: growth inhibition

COc1ccc(C(=O)c2ccccc2C(=O)c2ccccc2OC)cc1
active: [11]; [18] 79%
inactive: [1]; at 1.2 µM -1% | [1]; at 3.7 µM -2% | [1]; at 11.0 µM 1% | [1]; at 33.0 µM 6% | [1]; at 100.0 µM 14% | [2]; at 1.2 µM -2% | [2]; at 3.7 µM 1% | [2]; at 11.0 µM -6% | [2]; at 33.0 µM -7% | [2]; at 100.0 µM -4% | [3]; at 1.2 µM 5% | [3]; at 3.7 µM 9% | [3]; at 11.0 µM 11% | [3]; at 33.0 µM 15% | [3]; at 100.0 µM 13% | [4]; at 1.2 µM -1% | [4]; at 3.7 µM -1% | [4]; at 11.0 µM -2% | [4]; at 33.0 µM -1% | [4]; at 100.0 µM 7% | [5]; at 1.2 µM -1% | [5]; at 3.7 µM 1% | [5]; [17] 7% | [5]; at 11.0 µM -1% | [5]; at 33.0 µM 4% | [5]; [18] 46% | [5]; at 50.0 µM 12.8% | [5]; at 100.0 µM 10% | [6]; at 1.2 µM -2% | [6]; at 3.7 µM 1% | [6]; [17] -10% | [6]; at 11.0 µM 1% | [6]; at 33.0 µM 7% | [6]; [18] 16% | [6]; at 50.0 µM 10.1% | [6]; at 100.0 µM 11% | [7]; at 1.2 µM -3% | [7]; at 3.7 µM -5% | [7]; at 11.0 µM -5% | [7]; at 33.0 µM -1% | [7]; at 100.0 µM 8% | [8]; [17] 17% | [8]; [18] 55% | [8]; at 50.0 µM 15.4% | [9]; at 1.2 µM 2% | [9]; at 3.7 µM -15% | [9]; at 11.0 µM 0% | [9]; at 33.0 µM 7% | [9]; at 100.0 µM 24% | [10]; [17] 9% | [10]; [18] 35% | [10]; at 50.0 µM 13.7% | [11]; at 1.2 µM -1% | [11]; at 3.7 µM 3% | [11]; [17] 16% | [11]; at 11.0 µM 7% | [11]; at 33.0 µM 27% | [11]; at 50.0 µM 39.5% | [11]; at 100.0 µM 43% | [12]; at 1.2 µM -1% | [12]; at 3.7 µM -2% | [12]; at 11.0 µM -5% | [12]; at 33.0 µM -2% | [12]; at 100.0 µM 1% | [13]; at 1.2 µM 1% | [13]; at 3.7 µM -2% | [13]; at 11.0 µM -1% | [13]; at 33.0 µM 4% | [13]; at 100.0 µM 15% | [14]; at 1.2 µM -1% | [14]; at 3.7 µM -2% | [14]; at 11.0 µM 0% | [14]; at 33.0 µM 9% | [14]; at 100.0 µM 15% | [15]; [17] 30% | [15]; [18] 68% | [15]; at 50.0 µM 20.7% | [16]; at 1.2 µM -1% | [16]; at 3.7 µM -5% | [16]; at 11.0 µM -4% | [16]; at 33.0 µM 3% | [16]; at 100.0 µM 12%

CCCCCCCCCCCCNC(C)=O
inactive: [1]; at 1.2 µM -5% | [1]; at 3.7 µM -7% | [1]; at 11.0 µM -8% | [1]; at 33.0 µM -12% | [1]; at 100.0 µM 54% | [2]; at 1.2 µM -6% | [2]; at 3.7 µM -6% | [2]; at 11.0 µM -8% | [2]; at 33.0 µM -7% | [2]; at 100.0 µM 9% | [3]; at 1.2 µM -2% | [3]; at 3.7 µM 1% | [3]; at 11.0 µM 7% | [3]; at 33.0 µM 14% | [3]; at 100.0 µM 26% | [4]; at 1.2 µM -2% | [4]; at 3.7 µM -6% | [4]; at 11.0 µM -5% | [4]; at 33.0 µM -14% | [4]; at 100.0 µM 14% | [5]; at 1.2 µM -10% | [5]; at 3.7 µM -8% | [5]; [17] -165% | [5]; at 11.0 µM 2% | [5]; at 33.0 µM 3% | [6]; at 1.2 µM 2% | [6]; at 3.7 µM -3% | [6]; [17] -47% | [6]; at 11.0 µM 8% | [6]; at 33.0 µM 3% | [6]; at 100.0 µM 3% | [7]; at 1.2 µM -3% | [7]; at 3.7 µM 0% | [7]; at 11.0 µM -2% | [7]; at 33.0 µM 1% | [7]; at 100.0 µM 40% | [8]; [17] -63% | [9]; at 1.2 µM -1% | [9]; at 3.7 µM -1% | [9]; at 11.0 µM 0% | [9]; at 33.0 µM -4% | [9]; at 100.0 µM -2% | [10]; [17] -61% | [10]; [18] -2% | [10]; at 50.0 µM 15.3% | [11]; at 1.2 µM -9% | [11]; at 3.7 µM -3% | [11]; [17] -62% | [11]; at 11.0 µM -2% | [11]; at 33.0 µM -1% | [11]; at 100.0 µM 13% | [12]; at 1.2 µM -2% | [12]; at 3.7 µM -1% | [12]; at 11.0 µM -3% | [12]; at 33.0 µM -7% | [12]; at 100.0 µM 24% | [13]; at 1.2 µM 6% | [13]; at 3.7 µM -8% | [13]; at 11.0 µM -4% | [13]; at 33.0 µM -6% | [14]; at 1.2 µM -2% | [14]; at 3.7 µM -3% | [14]; at 11.0 µM -3% | [14]; at 33.0 µM -4% | [14]; at 100.0 µM 43% | [15]; [17] -116% | [16]; at 1.2 µM -4% | [16]; at 3.7 µM -4% | [16]; at 11.0 µM -2% | [16]; at 33.0 µM -3% | [16]; at 100.0 µM 61%
active: [5]; [18] 93% | [5]; at 50.0 µM 81.3% | [5]; at 100.0 µM 90% | [6]; [18] 78% | [6]; at 50.0 µM 83% | [8]; [18] 88% | [8]; at 50.0 µM 81% | [11]; [18] 91% | [11]; at 50.0 µM 80% | [13]; at 100.0 µM 72% | [15]; [18] 94% | [15]; at 50.0 µM 91.8%
